Bioassay records (PubChem BioAssay)
Most compounds without a hit are left out; they make up all but 21% or so of the library.
CHX counter: Cycloheximide Counterscreen for Small Molecule Inhibitors of Shiga Toxin; cell reporter, cycloheximide protein synthesis inhibition counterscreen; max response, %; hit rate 12% among 300,000; AID 2314, 2010; in the data active = max response mostly above about 13%, no sharp cut-off; inactive = mostly below about 14%; also: read at 38.3 µM for the half of the compounds with a filed dose; 0% is about no effect
Giardia FBPA inh: qHTS Assay for Inhibitors of Fructose-1,6-bisphosphate Aldolase from Giardia Lamblia; A8B2U2; purified Giardia FBPA; Potency, µM (series often up to 59.6 µM), for inactives: at the top dose activity, negative = inhibition, actives largely listed as inhibitors; hit rate 0.71% among 290,000; AID 2451, 2010; also: potency is read from the fitted curve at half-maximal effect; % is scaled to controls: 0 for no effect and ±100 for the full control effect; nearly all actives have a fitted effect of over 55% in size
Target sequence (A8B2U2 whole entry, looked up): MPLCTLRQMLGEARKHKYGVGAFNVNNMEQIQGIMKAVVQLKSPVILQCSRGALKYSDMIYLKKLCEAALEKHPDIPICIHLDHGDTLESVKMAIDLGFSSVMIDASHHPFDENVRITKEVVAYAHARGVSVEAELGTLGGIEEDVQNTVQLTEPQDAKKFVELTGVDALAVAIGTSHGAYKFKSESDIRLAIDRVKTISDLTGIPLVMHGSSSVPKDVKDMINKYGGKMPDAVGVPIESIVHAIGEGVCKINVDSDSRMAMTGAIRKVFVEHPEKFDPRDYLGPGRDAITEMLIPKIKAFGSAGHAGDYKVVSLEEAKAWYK
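Giardia FBPA (40 nM reagent) was preincubated 10 min at RT with compound (up to 57.5 uM final), then substrate plus GAPDH/TPI/NAD/arsenate coupling system with diaphorase/resazurin was added; resorufin fluorescence (525/598 nm) was read after 20 min.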
Shiga toxin inh: A qHTS for Small Molecule Inhibitors of Shiga Toxin. Vero cells, Shiga toxin protein synthesis inhibition reporter. hit rate 9.2% among 290,000. inhibition, % at 38.7 µM. AID 2315, 2010; in the data active = inhibition mostly above about 28%, no sharp cut-off; inactive = mostly below about 43%; also: 0% is about no effect
NS1 function inh: qHTS Assay for Inhibitors of Influenza NS1 Protein Function; Potency, µM (top dose mostly 46.1 µM), inactives show at the top dose activity, positive = more growth; hit rate 0.4% among 270,000; calls by dose curve; also: potency is read from the fitted curve at half-maximal effect; actives are rising curves; nearly all actives have a fitted effect of over 50% in size
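S. cerevisiae expressing influenza A NS1, grown in glucose, washed, then diluted 1:100 into pH 6.0 -URA galactose medium with 23 nl compound. Growth recovery read as OD600; NS1-free strain serves as control.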
Pf growth 96h: Primary qHTS for delayed death inhibitors of the malarial parasite plastid, 96 hour incubation; Potency, µM (series often up to 28.7 µM), inactives show top-dose activity change, negative = inhibition, actives largely listed as inhibitors; P. falciparum luciferase reporter growth, 96 h; hit rate 6.9% among 320,000; also: potency is read from the fitted curve at half-maximal effect; % is scaled to controls: 0 for no effect and ±100 for the full control effect
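Readout is luminescence from an integrated firefly luciferase in P. falciparum. Red cells, 2% hematocrit and 0.05% parasitemia final, were cultured with compound through two parasite generations (96 hours) at 37 C, 5% CO2.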
Pf growth 48h: Primary qHTS for delayed death inhibitors of the malarial parasite plastid, 48 hour incubation; P. falciparum luciferase growth in erythrocytes, 48 h; AID 504832, 2011; Potency, µM (series often up to 28.7 µM), inactives show at the highest dose activity change, negative = inhibition, actives largely listed as inhibitors; hit rate 5.9% among 310,000; also: potency is read from the fitted curve at half-maximal effect; % is scaled to controls: 0 for no effect and ±100 for the full control effect
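Parasite viability was followed by luminescence of a genomically integrated firefly luciferase. Cultures held 0.1% parasitemia at 2% hematocrit (final), incubated under 5% CO2 at 37 C.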
* = called active by the depositor; i = inactive; ? = inconclusive; . = no result shown. Unless noted, calls follow the shape of the dose curve; as a rule, active = well fitted curve in the direction sought with a large enough effect; inconclusive = small, poorly fitted or top-dose-only effect, or another doubt; inactive = no such curve, though single readings can be large; an effect the other way counts as inactive or inconclusive.

SMILES	CHX counter	Giardia FBPA inh	Shiga toxin inh	NS1 function inh	Pf growth 96h	Pf growth 48h
COCCNC(=O)c1cc(Br)ccc1Cl	-1.4	1.0%	-5.8	5.0%	35.6%	0.1%
O=C(Nc1ccc(F)cc1)c1cccc2ccccc12	24.2*	-10.2%	15.4	-9.7%	-10.4%	9.9%
Cc1cccc(CC(C)NC(=O)c2cc(COc3ccc(F)cc3F)on2)n1 (configuration not stated)	49.1*	2.8%	45.3*	-19.0%	-15.6%	17.8%
COc1ccc(/C=C(\C#N)C(=O)N2COCC2(C)C)cc1	9.1	0.9%	18.6	-9.9%	?	?
CCN(CC)CCn1c2c(c(SCC(=O)Nc3ccc4c(c3)OCCO4)nc1=O)CCCC2	.	.	.	.	2.94µM*	?
Cn1c(=O)c2c(nc(CN3CCc4ccccc4C3)n2CCc2ccccc2)n(C)c1=O	.	.	.	-3.5%	.	.
CN(Cc1ccccn1)Cc1cn(Cc2ccccc2)nc1-c1ccc2c(c1)OCO2	6.1	0.5%	16.5	4.8%	?	?
CCCN1CCN(CC(=O)Nc2nc3ccccc3s2)CC1	12.9	?	18.6	4.1%	11.0%	-1.6%
O=C(Nc1cccc(-c2cnc3ccccc3n2)c1)c1ccncc1	23.4*	-0.9%	35.9	0.2%	117.2%	?
O=C(COC(=O)c1ccc(O)cc1)NCC1COc2ccccc2O1 (configuration not stated)	.	.	.	.	?	-10.9%
Cc1c(C(=O)NC2CCN(Cc3ccccc3)C2)oc2ccc(Br)cc12 (configuration not stated)	14.0*	10.1%	77.8*	-8.5%	24.5%	-3.0%
Cc1ccccc1NC(=O)Cc1nnc(SCC(=O)NC2CCCCC2)n1C	9.8	5.6%	-6.4	0.2%	-7.4%	-1.3%
COc1ccc(-c2csc(NC(=O)c3cc(=O)c4ccccc4o3)n2)cc1OC	15.1	-1.3%	-0.5	.	29.3%	1.4%
O=C(Nc1nccs1)C1CCCCN1S(=O)(=O)c1ccccc1 (configuration not stated)	2.0	-14.4%	4.7	-0.5%	?	-16.0%
O=C(Cn1ccc(NC(=O)OCc2ccccc2)nc1=O)NCCN1CCOCC1	.	.	.	.	-25.0%	28.4%
O=C(O)Cc1sc(Nc2ccccc2)nc1-c1ccc(Cl)cc1	42.4*	5.1%	119.5*	.	112.2%	92.0%
CCN(CC(=O)N1CCOCC1)S(=O)(=O)c1ccc(F)cc1	-8.8	-2.3%	-5.7	18.6%	21.6%	29.3%
CCCNC(=O)c1ccc(CN2CCc3ccccc3C2)cc1	-1.8	?	9.3	-1.2%	249.0%	10.4µM*
CC(=O)c1c(C(C)=O)c(C)n(-c2nc(-c3ccc(C)c(C)c3)c(C)s2)c1C	1.5	16.7%	6.5	-15.6%	-17.9%	11.7µM*
OC(COC(c1ccc(Cl)cc1)c1ccc(Cl)cc1)CN1CCN(c2ccccn2)CC1 (configuration not stated)	-4.5	-14.1%	-3.4	-57.5%	?	?
CCN1CCN(c2ccc(S(=O)(=O)N3CCOCC3)cc2NC(=O)c2ccc(Cl)cc2Cl)CC1	.	.	.	.	?	13.1µM*
NC(=O)c1ccc[n+](Cc2ccc(-c3ccccc3)cc2)c1	-2.8	-0.1%	-1.6	2.0%	7.38µM*	.
CNC(=O)c1ccc(-c2sc3nc(N4CCOCC4)c4c(c3c2N)CC(C)(C)OC4)o1	-3.8	.	12.5	21.3%	?	?
CCc1cccc(NS(=O)(=O)c2ccc3c(c2)NC(=O)C(C)S3)c1 (configuration not stated)	-2.2	.	-4.5	13.7%	23.5%	17.6%
CC(C)(C)c1ccc(C(=O)CCCSC2=C(C#N)C(c3ccco3)C3=C(CCCC3=O)N2)cc1 (configuration not stated)	3.7	-10.5%	-1.6	?	19.5%	6.57µM*
COc1cc(C(=O)NCCCNc2nc3cc(C)c(C)cc3cc2C#N)cc(OC)c1OC	10.2	-14.6%	37.9	.	121.2%	?
Cc1c(/C=N/NC(=O)c2ccc(Br)o2)cnn1C	38.5*	-0.4%	57.2*	6.2%	0.0%	74.3%
CCC(C)c1ccc(NC(=O)C2=CC=CN3CCS(=O)(=O)N=C23)cc1 (configuration not stated)	.	.	.	.	185.3%	136.3%
CCC(C)N(CC(=O)Nc1cccc(C)c1C)C(=O)CCl (configuration not stated)	3.8	-0.7%	-2.4	.	3.7µM*	?
